# Bioassay records deposited in PubChem by National Center for Advancing Translational Sciences (NCATS).
# Rows were chosen to be rich in hits. Some 11% of all compounds tested hit in one or more screens of this group.
# AMA1-RON2 inh: inhibitors of Plasmodium falciparum AMA1-RON2 interaction | AlphaScreen AMA1-biotinylated RON2 peptide binding | hit rate 0.2% among 360,000 | Potency, µM (top dose mostly 58.2 µM), for the others: top-dose activity change, negative = inhibition, hits mostly inhibitors;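 note: 0% = vehicle wells and -100% = peptide control; nearly all actives have a fitted effect of over 45% in size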
#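 AMA1 (3D7) with his tag at 25 nM final met compounds first, then biotinylated RON2 peptide at 25 nM; detection used donor plus acceptor beads, 10 µg/mL apiece, read by AlphaScreen after 30 min at room temperature.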
# Pf growth 48h: P. falciparum growth inhibition at 48 hours (one generation); P. falciparum luciferase growth in erythrocytes, 48 h; Potency, µM (series often up to 28.7 µM), without a hit: at the highest dose activity change, negative = inhibition, actives largely listed as inhibitors; hit rate 5.9% among 310,000; note: % is set by controls: 0 for no effect and ±100 for the full control effect
#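 First compound was added to culture medium, then infected red cells at 0.1% parasitemia and 2% hematocrit (final). After incubation at 37 C under 5% CO2, luciferase detection reagent was dispensed and light output recorded.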
# Sm TGR block: S. mansoni TGR enzyme inhibition; Q962Y6; purified TGR, DTNB reduction, TNB absorbance 405 nm; Potency, µM (series often up to 114 µM), for inactives: at the highest dose activity change, negative = inhibition, most hits filed as inhibitors; hit rate 3% among 360,000; AID 485364; note: % is set by controls: 0 for no effect and ±100 for the full control effect; nearly all actives have a fitted effect of over 60% in size
#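 TGR 20 nM + NADPH 100 uM (dispensed conc.), cpd preinc 15 min RT; start with NADPH (500 uM addition) then DTNB (15 mM addition). Kinetic TNB absorbance, 405 nm filter. Four-parameter Hill fit across titration.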
# Pf growth 96h: P. falciparum growth inhibition at 96 hours | P. falciparum luciferase reporter growth, 96 h | AID 504834 | Potency, µM (doses to about 28.7 µM), without a hit: top-dose activity change, negative = inhibition, most hits filed as inhibitors | hit rate 6.9% among 320,000; note: % is set by controls: 0 for no effect and ±100 for the full control effect
#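 96 h incubation, 37 C, 5% CO2, of luciferase-reporter P. falciparum-infected RBCs (2% hematocrit, 0.05% parasitemia final) with test compounds; endpoint luminescence.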
# NS1 function inh: influenza NS1 inhibition; AID 2326; hit rate 0.4% among 270,000; Potency, µM (titrated, usually from 46.1 µM), inactives show at the top dose activity, positive = more growth; calls by dose curve; note: actives are rising curves; nearly all actives have a fitted effect of over 50% in size
#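 Recovery from NS1-induced slow growth read by OD600 in budding yeast switched to galactose assay medium (pH 6.0, -URA) at 1:100 dilution. Compound 23 nl per well; the matching strain lacking NS1 serves as control.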
# Numbers without * were called inactive; ? = inconclusive; nt = no result shown; [ ] = remark or other dose. Unless noted, calls come from the whole dose curve; as a rule, active = well fitted curve in the direction sought with a large enough effect; inconclusive = small, poorly fitted or top-dose-only effect, or another doubt; inactive = no such curve, though single readings can be large; an effect the other way counts as inactive or inconclusive. Potency is the fitted concentration of half-maximal effect.
SMILES,AMA1-RON2 inh,Pf growth 48h,Sm TGR block,Pf growth 96h,NS1 function inh
Cc1ccc(C)c(N2CCN(C(=O)Cn3cccc3)CC2)c1,-14.2%,-0.4%,39.8µM*,16.1%,-1.6%
O=C(CBr)c1ccc([N+](=O)[O-])c(CS(=O)(=O)c2ccc(Cl)cc2)c1,-9.7%,1.9%[0.00184 µM],5.01µM*,0.0%,9.6%
Cc1onc(-c2c(Cl)cccc2Cl)c1/C(N)=N/OC(=O)C1CC1,-1.5%,?,3.4%,?,2.8%
O=C(/C=C/c1cccc(Cl)c1Cl)OCC(=O)N1CCOCC1,-3.0%,3.7%,-8.2%,13.6%,nt
Cc1ccc2oc(=O)c3cc(C(=O)NCc4ccco4)sc3c2c1,-2.8%,nt,-2.7%,9.28µM*,?
C/C=C(\C)C(=O)N1CC2(CC(c3cccc(NC(=O)COc4ccc(Cl)cc4)c3)=NO2)C[C@@H]1C(N)=O (stereo partly specified),18.0%,11.7µM*,-15.2%,?,-3.4%
CCc1cc(C(=O)OC)c(NC(=O)CN2CCN(C(=O)C3CCCO3)CC2)s1 (stereo unspecified),1.3%,?,?,0.657µM*,-18.5%
COc1ccc(Cl)cc1S(=O)(=O)Nc1ccncc1,-2.0%,0.5%,10.2%,0.0%,6.8%
C/C=C\C=C/C(=O)Nc1cccc(C2=NOC3(C2)C[C@@H](C(N)=O)N(C(=O)COc2ccc(Cl)cc2)C3)c1 (stereo partly specified),0.2%,?,3.16µM*,?,3.1%
O=C1NC[C@@H](Cc2ccc(O)cc2)N(CCCCC2CCCCC2)C1=O,2.9%,nt,nt,nt,nt
O=C1CN(C(=O)c2ccc(Cl)c([N+](=O)[O-])c2)c2ccccc2N1,-0.2%,-16.6%,-8.4%,?,-3.2%
Cc1cccc(-c2nnc(C(C)Nc3cccc(C(=O)NC4CC4)c3)o2)c1 (stereo unspecified),1.4%,nt,nt,nt,nt
Cn1c(=O)c2c(SCC(=O)NC3CCCC3)nc(CC(C)(C)C)nc2n(C)c1=O,-11.8%,?,0.5%,13.1µM*,8.5%
COc1ccc(OC)c(CNc2ccc3c(c2)CCC3)c1,-7.4%,?,?,10.4µM*,10.9%
COc1ccc(C(=O)N/N=C/c2ccc(OC)c(COc3ccccc3)c2)cc1,21.5%,9.6%,-0.7%,?,10.0%
CC1(C)CC(CC(=O)Nc2ccc([N+](=O)[O-])cc2)C(=O)O1 (stereo unspecified),0.0%,42.6%,1.0%,?,20.5%
CCCNC(=O)COc1coc(CN2CCN(c3cccc(Cl)c3)CC2)cc1=O,-1.5%,-15.9%,0.5%,10.4µM*,-10.4%
CCO[C@H]1O[C@@H]([C@H](COCc2ccccc2)OCc2ccccc2)[C@@H](OCc2ccccc2)[C@H]1O,nt,6.42µM*,nt,4.55µM*,nt
CCOc1ccc(NC(=O)CN(C)C(=O)c2ccccc2Cc2ccccc2)cc1OCC,-12.2%,11.7µM*,-2.2%,?,nt
CCOC(=O)c1c(-c2ccccc2)csc1NC(=O)c1cc(-c2ccc(Cl)cc2)on1,nt,nt,2.3%,nt,nt
CCOC(=O)N1CCN(Cc2nnc(-c3ccccc3C)o2)CC1,-5.1%,18.7%,6.9%,0.738µM*,2.2%
CN(C)CCN1C(=O)c2ccccc2N(C)c2ccccc21,nt,-17.7%,nt,3.01µM*,nt
O=C(/C=C/c1ccc(Br)o1)Nc1nccs1,5.5%,204.3%,3.16µM*,181.0%,nt
Cc1cc2cc(CN(CC3CCCO3)C(=S)Nc3ccccc3)c(=O)[nH]c2cc1C (stereo unspecified),-17.5%,11.7µM*,4.2%,9.1%,21.8%
CN1N=C(N)c2cn(C3OC(COP(=O)(O)O)C(O)C3O)c3ncnc1c23 (stereo unspecified),64.7%,nt,nt,nt,nt
SMILES,AMA1-RON2 inh,Pf growth 48h,Sm TGR block,Pf growth 96h,NS1 function inh
O=C(Nc1ccccc1)Nc1ccc(Cl)nc1Cl,0.4%,nt,nt,nt,nt
O=C(NC1=NCCS1)C12CC3CC(C1)CC(C(=O)NC1=NCCS1)(C3)C2,-3.1%,-17.2%,6.0%,-8.5%,-0.4%
COC(=O)c1[nH]c2ccccc2c1NC(=O)C(C)N1CCOCC1 (stereo unspecified),13.0%,2.9%,4.1%,-12.7%,0.3%
CN(CC(=O)N1CCN(Cc2ccccc2)CC1)S(=O)(=O)c1ccc(Br)cc1,-27.0%,?,-5.3%,31.3%,-24.4%
C/C(=N\NS(=O)(=O)c1ccc([N+](=O)[O-])cc1)c1ccc(NC(=O)c2ccco2)cc1,10.0%,223.8%,-18.6%,17.1%,nt
Cc1ccc([C@H]2C[C@@H](n3cc(COC(=O)c4ccccc4)nn3)[C@H](O)CN2C(=O)c2cccs2)cc1,2.0%,nt,nt,nt,nt
O=C1NC(c2ccccc2)=C(c2nc3ccccc3s2)C(c2ccc(F)cc2)N1 (stereo unspecified),-14.7%,-52.3%,5.0%,13.1µM*,-5.1%
O=C1NC(=O)[C@]2(Cc3ccccc3N3CCN(c4ccccc4)CC32)C(=O)N1Cc1ccccc1 (stereo partly specified),-20.0%,?,?,9.28µM*,-43.8%
CNC(C)C(=O)NC(C(=O)NC(C)C(=O)NNc1ccccc1)C(C)C (stereo unspecified),29.5%,nt,nt,nt,nt
Cc1ccccc1C(=O)NC(=O)Nc1ccc(-n2nc(C(F)(F)F)cc2C(F)(F)F)cc1,nt,nt,-0.5%,nt,nt
CCN(CC)CCNC(=O)c1ccc(NC(=O)c2ccc(S(=O)(=O)N3CCCCCC3)cc2)cc1,-19.2%,1.65µM*,-0.9%,?,nt
COc1cccc(-c2cc(C(=O)Nc3ccccc3)c3ccccc3n2)c1,23.4%,nt,nt,nt,nt
CCN1CCCC1CNC(=O)CSCc1nc(-c2ccccc2C)oc1C (stereo unspecified),17.0%,?,17.6%,-4.5%,-1.6%
CC(=O)NS(=O)(=O)c1ccc(NC(=O)/C=C/c2ccco2)cc1,-4.0%,3.5%,3.55µM*,51.9%,nt
O=C(NC(=S)Nc1ccc(N2CCCCC2)cc1)c1cccs1,?,?,39.8µM*,?,-0.5%
Cc1c(Nc2nc(-c3ccc(Cl)cc3)cs2)c(=O)n(-c2ccccc2)n1C,-11.2%,-0.1%,-7.5%,13.1µM*,20.6%
CC(=O)C1=C(O)CC(c2ccccc2)CC1=NCCc1c(C)[nH]c2ccc(C)cc12 (stereo unspecified),-3.9%,?,-1.5%,?,3.3%
COc1ccc(-c2csc3ncnc(N4CCN(CCO)CC4)c23)cc1,-10.1%,-10.3%,-2.5%,-28.3%,6.4%
